# From the OligoGym collection
# Target: FH
# Assay: pooled miR-30 sensor sort-seq; sequence = guide strand
# Conditions: shRNA
# Note: reference of the scale not given here.
row,Sequence,sensor-assay potency score (higher = more potent)
1,TTACATTCATATTTGTCTGAGT,0.037
2,TTACTTGTTGAACATAACCACT,-1.14
3,TTTACATTCATATTTGTCTGAG,-0.0374

# Target: FIGF
# Assay: as above
# Conditions: shRNA
row,Sequence,sensor-assay potency score (higher = more potent)
1,TTGGCAAGCACTTACAACCTGT,-0.889
2,TTGGTCTGGATTCACTGTGGTG,-0.724
3,TAATCAGTCATATGACACCTGC,-0.697
4,TAGAAGACATCCATCAATGAAC,-1.15
5,TCATCTATAACTTTTAGTGTTT,-1.04
6,TGTTTTACAGACACACTCGCAA,0.505
7,TTCTTTGCCATTCTTCATCTAT,-0.386
8,TTCTGCATAAAAAAGAATCAGA,-0.887
9,TGATCTGCTGTTCAGATCGTTC,-1.69
10,TTACATTTGTTGCTATCCCATA,-0.837
11,TTTGTTGCTATCCCATAGCATG,-1.38
12,TTCTTCATCTATAACTTTTAGT,-0.323
13,TAATTGAGTATGGATGGCGGGG,-0.582
14,TTCATCTATAACTTTTAGTGTT,-0.356
15,TAGAAAGTTGCCGCAAACCTAG,-0.566
16,AAACTTTTGAGCCTCAGCCTGC,-0.913
17,TTACAGACACACTCGCAACGAT,-0.443
18,TTGCACTCAAAGCAACTGCAGT,-1.07
19,TACAGACACACTCGCAACGATC,-1.17
20,TGCAACAGCCACCACATCGGAA,-0.975
21,TAGTGTTTCAATGTCATAGAAA,-1.28
22,TAGCATGTCAATAGGACAGAGT,-0.483
23,TTTTTTTTTAACACCTGGGAAA,-1.2
24,ATCTTCGTCAAACATCATGTGT,-0.944

# Target: FILIP1L
# Assay: as above
# Conditions: shRNA
row,Sequence,sensor-assay potency score (higher = more potent)
1,TTTTTCTTTTATATCTTGCAGC,-0.415
2,TTAGAGAACCACAAGACTCTGG,0.224
3,TTTTTCAACATATTAACTCTTG,-0.558
4,TATAGTTCATGCACAAACCTTC,-0.0966
5,TTCTTGATCAATTAGCTTCTTT,0.000192
6,TTTTTCCACAACTTTGTCCAAC,-1.3
7,TTGCTGTTCATCCACCACCATC,-1.76
8,TAATTTGTGATTGTCGAGGAAG,-0.722
9,TTTTCTGCTAACTTGTACTTAG,-0.314
10,TTACTCTGTAACGTCTCCCTTT,-0.579
11,TTGTCTACTGCTTCTGTCTGAA,0.143
12,TTGAGTTCGGTTATCCTGCAGT,-0.337
